Screens as filed in PubChem BioAssay.
CYP2C9 inhib – inhibitors of human CYP2C9 | inhibition, % at 5 µM | P11712 | CYP2C9 Supersomes, luciferin-H conversion, luminescence | actives 20% (n = 96,000);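 active = blocking of liver enzyme CYP2C9 beyond about 50% at 5 µM, limit read from the data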
Target sequence (P11712 whole entry, looked up): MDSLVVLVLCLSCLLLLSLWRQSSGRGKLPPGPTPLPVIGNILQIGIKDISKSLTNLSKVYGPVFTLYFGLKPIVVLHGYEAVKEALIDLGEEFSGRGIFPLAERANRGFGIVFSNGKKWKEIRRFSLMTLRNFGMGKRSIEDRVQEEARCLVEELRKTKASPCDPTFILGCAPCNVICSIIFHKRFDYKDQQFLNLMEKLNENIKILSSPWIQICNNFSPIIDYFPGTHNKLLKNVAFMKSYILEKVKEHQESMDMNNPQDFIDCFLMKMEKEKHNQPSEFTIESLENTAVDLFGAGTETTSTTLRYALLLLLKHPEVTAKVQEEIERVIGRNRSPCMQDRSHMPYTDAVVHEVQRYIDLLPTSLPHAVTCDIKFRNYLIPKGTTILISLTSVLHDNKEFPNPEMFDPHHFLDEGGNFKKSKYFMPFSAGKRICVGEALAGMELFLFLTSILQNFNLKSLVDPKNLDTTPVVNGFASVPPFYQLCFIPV
PTK2B oligo ant – antagonists of human Pyk2 oligomerization | z-score (the deposit names both 25 µM and 10 µM) | actives 0.83% (n = 99,000) | Q293 cells, Pyk2 FERM NanoBiT luminescence; active compounds read low | Q14289;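 active = Z-score of -3 or lower, scaled per plate to the spread of control and sample wells; inactive = z-score above -3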;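 note: negative z-score means lost luminescence so less FERM oligomerization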
CYP2C19 act – activators of human cytochrome P450 2C19; activation factor at 5 µM; 96,000 tested, under 10 active; recombinant CYP2C19, luciferin-H EGE luminescence; active compounds read high; 0 = fully inhibited enzyme, 1 = untreated enzyme; P33261;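 active = activation factor of at least 2 at 5 µM in the primary screen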
CYP2C9 act – activators of human CYP2C9 | P11712 | recombinant CYP2C9, luciferin-H conversion, luminescence; active compounds read high; factor 1 = untreated enzyme, 0 = blocked | activation factor at 5 µM | actives 1.4% (n = 96,000) | AID 1024;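 active = activation factor of 2 or more for CYP2C9 at a 5 µM dose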
CYP2C19 inh – blocks human cytochrome P450 2C19; CYP2C19 Supersomes, luciferin-H EGE luminescence, 30 min; P33261; AID 778; actives 21% (n = 96,000); inhibition, % at 5 µM;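 active = CYP2C19 inhibition above a set limit at 5 µM in the primary screen, cut at about 50% in these data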
Each line names hits and unclear results; the compound was inactive in the other large screens. Rows were chosen to be rich in hits. Some 28% of all compounds tested hit in one or more screens of this group.

Cc1cc(C(=O)CSc2nnc(-c3ccc(OC(F)F)cc3)o2)c(C)n1Cc1cccs1	none
CCCn1c(C2CC(=O)N(c3ccc(C)cc3)C2)nc2ccccc21 (stereo not drawn)	none
Nc1c(S(=O)(=O)c2cccs2)c2nc3ccccc3nc2n1/N=C/c1cccc(O)c1	CYP2C9 inhib 80, PTK2B oligo ant -3.2
Clc1ccccc1Cn1nnc2c(Nc3ccccc3)ncnc21	none
O=C(CN1CCN(S(=O)(=O)c2ccccc2)CC1)Nc1ccc(Cl)c(Cl)c1	CYP2C19 inh 77.1
COc1cccc2cc(C(=O)N3CCc4ccccc43)c(=O)oc12	PTK2B oligo ant -3.04, CYP2C19 inh 68.1
CCOC(=O)c1c(N2C(=O)C3CC(C)=C(C)CC3C2=O)sc(C)c1C (stereo not drawn)	none
CNNC(=O)C(C)NC(=O)c1ccc(Br)cc1 (stereo not drawn)	none
O=C(CSc1nc2cc3ccccc3cc2[nH]1)Nc1ccc(F)cc1	CYP2C9 inhib 69
CCN1CCN(S(=O)(=O)Cc2ccccc2)CC1	CYP2C19 inh 52
Nc1nc(-c2cccnc2)nn1C(=O)c1ccco1	none (no result: PTK2B oligo ant)
Cc1cc(C)n2cc(CSc3nnnn3-c3ccc(Cl)cc3)nc2n1	CYP2C9 act 2.2
COc1cc(C)nc(Oc2ccc(OCCOc3ccc(C)cc3)nn2)n1	none
O=C(NCc1ccco1)c1ccc(C(=O)NCc2ccco2)s1	none
COc1cc(-c2nc(-c3ccccc3)c(-c3cccs3)[nH]2)cc(OC)c1O	CYP2C9 inhib 82, CYP2C19 inh 61
CC(=O)c1cc(CC=C(C)C)c(O)c(CC=C(C)C)c1O	CYP2C9 inhib 71, CYP2C19 inh 84
COc1ccccc1NC(=O)CN(C)S(=O)(=O)c1ccc2c(c1)CCC(=O)N2	none (no result: PTK2B oligo ant)
Cc1cccc(C)c1N(CC(=O)Nc1cccc(N(C)S(C)(=O)=O)c1)S(C)(=O)=O	CYP2C9 inhib 58
Cc1cc(C(=O)NCCC(c2ccccc2)c2ccccc2)c(C)o1	CYP2C9 inhib 98, CYP2C19 inh 93
Cc1ccc(N2CCN(CCc3nc4cc(NC(=O)c5ccco5)ccc4n3C)CC2)cc1	CYP2C9 inhib 69.0
CC1CCN(C(c2ccc(N(C)C)cc2)c2nnnn2Cc2ccccc2)CC1 (stereo not drawn)	none
O=C(Nc1ccc(Br)cc1Cl)Nn1cnnc1	none
N#Cc1c(N)c(C(=O)c2ccc(Br)cc2)n2c1CCC2	none
CC(C(=O)Nc1ccc(Cl)cc1)c1ncc(C(F)(F)F)cc1Cl (stereo not drawn)	CYP2C19 inh 94
NC(=O)C1CCN(CCC(=O)Nc2cccc(Cl)c2)CC1	none
O=C(OCc1ccccc1)C1CCCN1C(=O)c1ccccc1[N+](=O)[O-] (stereo not drawn)	none
COc1cc2c(=O)nc3n(c2cc1OC)C(c1ccccc1)N=C(N)N3 (stereo not drawn)	none (no result: PTK2B oligo ant)
CN(C)c1nc(N)nc(CSc2nnnn2-c2ccccc2)n1	CYP2C19 inh 52.2
Cc1nc2c(cnn2-c2ccccc2Cl)c(=O)n1-c1ccc(N2CCC(C)CC2)cc1	CYP2C19 inh 72
CCOC(=O)c1c(C)[nH]c(C(=O)COC(=O)c2ccc(F)c(S(=O)(=O)N3CCOCC3)c2)c1C	none
O=C(Nc1ccc2oc(-c3ccccc3F)nc2c1)c1ccc2c(c1)OCCO2	CYP2C9 inhib 51.3, PTK2B oligo ant -3.14
COc1cc(S(=O)(=O)N(Cc2ccco2)C2CCCC2)ccc1-n1cnnn1	CYP2C9 inhib 74, CYP2C19 inh 98
CCCOc1ccc(S(=O)(=O)n2cc(Br)c(=O)[nH]c2=O)cc1	CYP2C9 inhib 98
O=C(COC(=O)[C@H](Cc1ccccc1)N1C(=O)c2ccccc2C1=O)Nc1ccc2c(c1)OCO2	CYP2C9 inhib 98.6, CYP2C19 inh 81.1
CN(c1ccc(C(=O)O)cc1)S(=O)(=O)c1ccc(Cl)cc1	none
Cc1ccc(CCSc2ccc(C(C)C)cc2)cn1	none (no result: CYP2C9 inhib, CYP2C19 act, CYP2C9 act, CYP2C19 inh)
O=C(NCc1ccc(Cl)cc1)c1cc(-c2cccs2)on1	CYP2C9 inhib 60, CYP2C19 inh 51
Cc1c(Cl)cccc1NC(=O)CC1NCCNC1=O (stereo not drawn)	none
Nc1nonc1-c1nc2ccccc2n1CC(=O)N/N=C\c1ccc(-c2ccc(Cl)cc2)o1	none
CCOC(=O)c1c(C)[nH]c(C)c1C(=O)CN1C(=O)NC(CC(C)C)C1=O (stereo not drawn)	CYP2C19 inh 59
O=C(O)CSc1nnc(-c2ccc3c(c2)OCO3)o1	none
COc1ccc(CN2C(=O)CN=C2Nc2cccc(C)c2C)cc1	none
CC(C)NS(=O)(=O)c1cccc2nsnc12	none
N#Cc1ccc(-c2nnnn2-c2ccc3c(c2)OCO3)cc1	CYP2C19 inh 61
COc1ccc(C(C(=O)NC2CCCCC2)N(Cc2cccs2)C(=O)Cc2c[nH]c3ccccc23)cc1 (stereo not drawn)	CYP2C9 inhib 68
Cc1cc(C(=O)CN2C(=O)NC(c3ccccc3)(c3ccccc3)C2=O)c(C)n1Cc1ccco1	CYP2C9 inhib 62.2
C/C=C(\C)CN1CCN(c2ccccc2F)CC1	CYP2C19 inh 72.7
COc1ccc(CNC(=O)Cn2nc(C(F)(F)F)c3c2CCC3)cc1	CYP2C9 act 3
COc1cc(OC)c(C2=NOC(C(=O)N3CCCc4ccccc43)C2)cc1Cl (stereo not drawn)	none
CC(C)NC(=O)c1ccc(-c2ccc(Cl)c(C(F)(F)F)c2)o1	none
CCOC(=O)c1c(NC(=O)CC)sc(C(C)=O)c1C	CYP2C9 inhib 77.3, CYP2C19 inh 69.3
O=S(=O)(c1ccc2ccccc2c1)N1CCCCC1	CYP2C9 act 2.5
COc1cccc(C2C(C(C)=O)=C(O)C(=O)N2CCc2c[nH]c3ccccc23)c1 (stereo not drawn)	CYP2C9 inhib 70
CC1(C)CC(=O)C2=C(C1)OC(N)=C(C#N)C2C1CC=CCC1 (stereo not drawn)	none (no result: CYP2C9 inhib, CYP2C19 act, CYP2C9 act, CYP2C19 inh)
CCOC(=O)COc1ccc(S(=O)(=O)NCc2cccnc2)cc1	none
CCOC(=O)c1cnc2cc(-c3ccc(Cl)cc3)nn2c1N	none
COc1ccc(/C=C2\SC(c3ccc(C)cc3)=NC2=O)cc1OC	none
CN=C(Nc1ccccc1OC)SC1CC(=O)N(c2ccc(C(=O)OC)cc2)C1=O (stereo not drawn)	none
Cc1cc(Nc2ccc(Br)c(C)c2)n2nc(C)nc2n1	none (no result: PTK2B oligo ant)
O=C(CCN1C(=O)C2C3C=CC(C4CC34)C2C1=O)Oc1cccc2cccnc12 (stereo not drawn)	none
COc1ccccc1N1CCN(C(=O)C2C3C=CC4(CN(Cc5ccccc5Cl)C(=O)C24)O3)CC1 (stereo not drawn)	none
COCCNC(=O)c1c(N)n(/N=C/c2cccs2)c2nc3ccccc3nc12	CYP2C9 inhib 61
CCn1c(SCC(=O)Nc2nonc2C)nnc1-c1ccco1	CYP2C19 inh 85.5
CCSc1nnc(NC(=O)c2cccc(OCc3c(C)noc3C)c2)s1	CYP2C9 inhib 86, CYP2C19 inh 88
